# Data published in article PMC7862700, “An all-to-all approach to the identification of sequence-specific readers for epigenetic DNA modifications on cytosine”.
# Tests used:
# Experiment in all cases: DAPPL (digital affinity profiling via proximity ligation, sequencing); 10 mM Tris-HCl pH 7.5, 50 mM NaCl, 1 mM DTT, 4% glycerol, room temperature, 30 min; GST-TFs on glutathione beads, 16-mer random dsDNA library, 0.1% formaldehyde crosslink after washing; high values mean tight binding
# FLI1 = molecular target: T1, FLI1 (Homo sapiens, UniProt Q01543 1-452); conditions: protein: recombinant; tags: N-terminal GST; dsDNA, one strand shown
# T1 sequence: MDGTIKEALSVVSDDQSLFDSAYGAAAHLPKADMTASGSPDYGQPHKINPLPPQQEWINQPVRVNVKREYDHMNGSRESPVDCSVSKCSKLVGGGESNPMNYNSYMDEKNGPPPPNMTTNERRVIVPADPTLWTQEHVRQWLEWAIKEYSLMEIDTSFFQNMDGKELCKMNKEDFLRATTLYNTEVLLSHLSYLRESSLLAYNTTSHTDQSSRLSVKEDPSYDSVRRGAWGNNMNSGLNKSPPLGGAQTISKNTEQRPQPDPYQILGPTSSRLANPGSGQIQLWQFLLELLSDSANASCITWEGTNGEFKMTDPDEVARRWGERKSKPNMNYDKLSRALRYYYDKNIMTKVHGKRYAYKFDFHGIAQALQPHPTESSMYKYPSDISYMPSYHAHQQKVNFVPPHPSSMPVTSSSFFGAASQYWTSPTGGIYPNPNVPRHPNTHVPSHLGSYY
# Method in brief: (§1)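 Beads coated with glutathione captured GST-fused human transcription factors that had been expressed in yeast, and the factors were then given DNA barcodes and pooled with a tag-only sample. The pools were incubated with 200 nmole of a random double-stranded 16-mer DNA library in Tris/NaCl/DTT/glycerol buffer for 30 min at room temperature, washed, crosslinked with 0.1% formaldehyde and proximity-ligated with BsaI/T4 ligase at 37 °C for 1 h. PCR amplification and Illumina NextSeq500 sequencing came last. Binding signal is each hexamer's read frequency for a factor divided by its frequency for the tag-only sample.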
# ELK1 = molecular target: T2, ELK1 (Homo sapiens, UniProt P19419 1-428); conditions: protein: recombinant; tags: N-terminal GST; dsDNA, one strand shown
# T2 sequence: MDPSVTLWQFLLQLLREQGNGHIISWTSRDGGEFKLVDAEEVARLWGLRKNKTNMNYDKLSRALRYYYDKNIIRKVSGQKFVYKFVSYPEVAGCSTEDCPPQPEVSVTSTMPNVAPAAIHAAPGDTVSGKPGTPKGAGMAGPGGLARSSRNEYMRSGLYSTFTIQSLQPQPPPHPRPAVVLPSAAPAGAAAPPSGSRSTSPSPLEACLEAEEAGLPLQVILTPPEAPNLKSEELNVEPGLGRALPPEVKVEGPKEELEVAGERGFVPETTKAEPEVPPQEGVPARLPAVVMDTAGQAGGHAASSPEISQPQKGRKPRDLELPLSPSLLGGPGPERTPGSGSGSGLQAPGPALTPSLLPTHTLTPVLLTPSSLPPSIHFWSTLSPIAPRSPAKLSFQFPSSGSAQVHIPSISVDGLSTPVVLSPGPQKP
# Method in brief: as §1
# GABPA = molecular target: T3, GABPA (Homo sapiens, UniProt Q06546 1-454); conditions: protein: recombinant; tags: N-terminal GST; dsDNA, one strand shown
# T3 sequence: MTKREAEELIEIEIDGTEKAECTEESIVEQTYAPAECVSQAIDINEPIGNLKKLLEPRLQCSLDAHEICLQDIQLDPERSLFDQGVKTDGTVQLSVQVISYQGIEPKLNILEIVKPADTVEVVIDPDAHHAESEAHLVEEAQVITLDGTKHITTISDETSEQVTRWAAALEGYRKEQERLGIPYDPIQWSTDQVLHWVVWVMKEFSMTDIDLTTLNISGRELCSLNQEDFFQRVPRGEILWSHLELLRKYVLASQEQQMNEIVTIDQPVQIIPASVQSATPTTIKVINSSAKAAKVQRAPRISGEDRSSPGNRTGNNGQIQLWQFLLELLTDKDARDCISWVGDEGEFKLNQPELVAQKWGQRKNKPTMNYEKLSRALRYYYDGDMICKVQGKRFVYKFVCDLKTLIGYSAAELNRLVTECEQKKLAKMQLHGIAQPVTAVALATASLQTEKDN
# Method in brief: as §1
# ERG = molecular target: T4, ERG (Homo sapiens, UniProt P11308 1-479); conditions: protein: recombinant; tags: N-terminal GST; dsDNA, one strand shown
# T4 sequence: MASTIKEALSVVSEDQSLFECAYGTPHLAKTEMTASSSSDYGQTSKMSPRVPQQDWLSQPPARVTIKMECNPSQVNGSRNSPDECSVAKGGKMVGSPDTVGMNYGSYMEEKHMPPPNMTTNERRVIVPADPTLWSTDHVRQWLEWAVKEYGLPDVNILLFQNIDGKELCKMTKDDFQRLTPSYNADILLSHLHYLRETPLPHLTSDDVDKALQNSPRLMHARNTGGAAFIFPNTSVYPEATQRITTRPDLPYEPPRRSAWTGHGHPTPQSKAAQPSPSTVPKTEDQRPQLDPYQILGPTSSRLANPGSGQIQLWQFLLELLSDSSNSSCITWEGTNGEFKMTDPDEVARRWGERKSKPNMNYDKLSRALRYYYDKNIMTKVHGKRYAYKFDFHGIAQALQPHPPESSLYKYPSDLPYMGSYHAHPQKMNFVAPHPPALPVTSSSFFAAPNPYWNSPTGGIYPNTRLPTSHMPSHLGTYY
# Method in brief: as §1
# ELF1 = ELF1 (Homo sapiens, UniProt P32519 1-619); conditions: protein: recombinant; tags: N-terminal GST; dsDNA, one strand shown
# Sequence of ELF1 (P32519 whole entry): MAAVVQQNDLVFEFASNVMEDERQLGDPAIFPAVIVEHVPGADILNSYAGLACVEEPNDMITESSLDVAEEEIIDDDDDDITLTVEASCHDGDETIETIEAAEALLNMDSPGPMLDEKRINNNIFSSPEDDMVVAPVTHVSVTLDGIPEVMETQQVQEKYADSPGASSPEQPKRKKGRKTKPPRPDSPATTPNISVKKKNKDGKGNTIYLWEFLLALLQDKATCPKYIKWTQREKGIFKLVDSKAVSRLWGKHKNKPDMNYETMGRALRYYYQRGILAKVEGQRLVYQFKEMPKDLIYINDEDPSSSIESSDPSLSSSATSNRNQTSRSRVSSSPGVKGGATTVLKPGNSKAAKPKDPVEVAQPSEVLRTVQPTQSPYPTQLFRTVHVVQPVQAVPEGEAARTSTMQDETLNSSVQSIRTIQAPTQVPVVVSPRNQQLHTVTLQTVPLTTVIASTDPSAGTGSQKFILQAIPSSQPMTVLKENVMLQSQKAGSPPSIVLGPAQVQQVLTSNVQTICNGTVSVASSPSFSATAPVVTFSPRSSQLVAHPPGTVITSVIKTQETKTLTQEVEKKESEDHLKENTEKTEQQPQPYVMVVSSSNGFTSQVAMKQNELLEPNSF
# Method in brief: as §1
# EHF = molecular target: T5, EHF (Homo sapiens, UniProt Q9NZC4 1-300); conditions: protein: recombinant; tags: N-terminal GST; dsDNA, one strand shown
# T5 sequence: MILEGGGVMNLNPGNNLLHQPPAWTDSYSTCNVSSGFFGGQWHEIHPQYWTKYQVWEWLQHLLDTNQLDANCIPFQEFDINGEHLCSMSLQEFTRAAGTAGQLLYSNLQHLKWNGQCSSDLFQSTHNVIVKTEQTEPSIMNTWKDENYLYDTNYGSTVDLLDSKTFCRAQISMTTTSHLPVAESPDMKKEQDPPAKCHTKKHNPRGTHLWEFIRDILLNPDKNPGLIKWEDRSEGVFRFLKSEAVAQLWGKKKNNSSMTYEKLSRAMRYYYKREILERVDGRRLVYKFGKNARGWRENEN
# Method in brief: as §1
# SPI1 = SPI1 (Homo sapiens, UniProt P17947 1-270); conditions: protein: recombinant; tags: N-terminal GST; dsDNA, one strand shown
# Method in brief: as §1
# SPIB = SPIB (Homo sapiens, UniProt Q01892 1-262); conditions: protein: recombinant; tags: N-terminal GST; dsDNA, one strand shown
# Sequence of SPIB (Q01892 whole entry): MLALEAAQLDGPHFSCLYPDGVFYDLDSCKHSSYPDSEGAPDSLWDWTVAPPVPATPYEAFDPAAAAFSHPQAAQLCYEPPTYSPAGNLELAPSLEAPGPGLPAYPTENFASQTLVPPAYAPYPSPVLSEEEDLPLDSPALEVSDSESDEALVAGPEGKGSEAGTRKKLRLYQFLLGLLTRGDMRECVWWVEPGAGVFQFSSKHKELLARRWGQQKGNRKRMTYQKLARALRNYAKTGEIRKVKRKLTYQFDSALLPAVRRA
# Method in brief: as §1
# ELK3 = molecular target: T6, ELK3 (Homo sapiens, UniProt P41970 1-407); conditions: protein: recombinant; tags: N-terminal GST; dsDNA, one strand shown
# T6 sequence: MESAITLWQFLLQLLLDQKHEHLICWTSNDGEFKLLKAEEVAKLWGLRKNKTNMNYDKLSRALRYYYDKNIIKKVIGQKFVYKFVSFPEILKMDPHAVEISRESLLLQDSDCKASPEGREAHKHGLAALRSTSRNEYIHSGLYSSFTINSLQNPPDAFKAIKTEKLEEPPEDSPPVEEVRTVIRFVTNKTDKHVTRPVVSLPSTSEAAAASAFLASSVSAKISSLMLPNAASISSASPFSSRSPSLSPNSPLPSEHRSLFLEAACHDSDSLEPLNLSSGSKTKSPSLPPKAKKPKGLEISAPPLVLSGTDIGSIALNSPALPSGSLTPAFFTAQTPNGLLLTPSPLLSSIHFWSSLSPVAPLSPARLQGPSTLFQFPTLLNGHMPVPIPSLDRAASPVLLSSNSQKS
# Method in brief: as §1
# FEV = molecular target: T7, FEV (Homo sapiens, UniProt Q99581 1-238); conditions: protein: recombinant; tags: N-terminal GST; dsDNA, one strand shown
# T7 sequence: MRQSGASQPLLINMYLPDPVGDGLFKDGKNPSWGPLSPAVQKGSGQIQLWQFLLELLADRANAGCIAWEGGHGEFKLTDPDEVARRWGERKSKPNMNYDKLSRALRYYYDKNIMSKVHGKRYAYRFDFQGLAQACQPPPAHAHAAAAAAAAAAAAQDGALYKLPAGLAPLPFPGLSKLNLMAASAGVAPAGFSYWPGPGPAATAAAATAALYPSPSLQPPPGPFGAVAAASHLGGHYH
# Method in brief: as §1
# ETV5 = ETV5 (Homo sapiens, UniProt P41161 1-510); conditions: protein: recombinant; tags: N-terminal GST; dsDNA, one strand shown
# Sequence of ETV5 (P41161 whole entry): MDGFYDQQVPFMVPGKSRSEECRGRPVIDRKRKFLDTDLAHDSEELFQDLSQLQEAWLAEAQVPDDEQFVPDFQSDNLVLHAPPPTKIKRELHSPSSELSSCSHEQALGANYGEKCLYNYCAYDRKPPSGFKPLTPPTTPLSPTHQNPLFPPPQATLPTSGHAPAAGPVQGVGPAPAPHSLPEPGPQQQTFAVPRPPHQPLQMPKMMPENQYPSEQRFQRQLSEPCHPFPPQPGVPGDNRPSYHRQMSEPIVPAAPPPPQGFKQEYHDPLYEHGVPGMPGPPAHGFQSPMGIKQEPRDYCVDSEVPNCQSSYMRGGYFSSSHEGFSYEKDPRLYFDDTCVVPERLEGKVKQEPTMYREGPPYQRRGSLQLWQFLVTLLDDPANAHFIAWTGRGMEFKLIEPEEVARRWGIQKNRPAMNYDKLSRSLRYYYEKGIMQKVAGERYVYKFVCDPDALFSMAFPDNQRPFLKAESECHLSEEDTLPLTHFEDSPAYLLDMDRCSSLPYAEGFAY
# Method in brief: as §1
# HSF1 = HSF1 (Homo sapiens, UniProt Q00613 1-529); conditions: protein: recombinant; tags: N-terminal GST; chain copies: 3; dsDNA, one strand shown
# Sequence of HSF1 (Q00613 whole entry): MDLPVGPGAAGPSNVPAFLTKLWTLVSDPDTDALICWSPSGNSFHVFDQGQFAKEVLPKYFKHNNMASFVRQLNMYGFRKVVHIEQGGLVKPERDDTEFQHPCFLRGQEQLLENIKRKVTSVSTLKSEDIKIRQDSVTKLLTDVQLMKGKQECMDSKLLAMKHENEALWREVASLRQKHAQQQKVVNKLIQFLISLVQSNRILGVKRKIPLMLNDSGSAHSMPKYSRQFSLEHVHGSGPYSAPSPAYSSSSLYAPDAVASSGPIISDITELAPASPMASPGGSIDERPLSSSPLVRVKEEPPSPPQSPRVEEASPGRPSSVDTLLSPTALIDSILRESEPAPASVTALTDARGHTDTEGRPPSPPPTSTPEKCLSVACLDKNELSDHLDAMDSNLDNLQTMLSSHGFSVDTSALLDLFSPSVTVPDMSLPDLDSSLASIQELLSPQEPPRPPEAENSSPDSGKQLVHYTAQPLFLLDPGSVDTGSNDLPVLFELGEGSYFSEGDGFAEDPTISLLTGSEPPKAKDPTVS
# Method in brief: as §1
# SPIC = molecular target: T8, SPIC (Homo sapiens, UniProt Q8N5J4 1-248); conditions: protein: recombinant; tags: N-terminal GST; dsDNA, one strand shown
# T8 sequence: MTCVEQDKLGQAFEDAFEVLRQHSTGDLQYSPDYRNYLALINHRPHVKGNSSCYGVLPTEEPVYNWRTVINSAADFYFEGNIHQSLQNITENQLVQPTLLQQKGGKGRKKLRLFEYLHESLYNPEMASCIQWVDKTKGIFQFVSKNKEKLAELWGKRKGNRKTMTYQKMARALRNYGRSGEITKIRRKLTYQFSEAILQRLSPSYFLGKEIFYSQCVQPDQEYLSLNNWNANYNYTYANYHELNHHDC
# Method in brief: as §1
# ELF4 = ELF4 (Homo sapiens, UniProt Q99607 1-663); conditions: protein: recombinant; tags: N-terminal GST; dsDNA, one strand shown
# Sequence of ELF4 (Q99607 whole entry): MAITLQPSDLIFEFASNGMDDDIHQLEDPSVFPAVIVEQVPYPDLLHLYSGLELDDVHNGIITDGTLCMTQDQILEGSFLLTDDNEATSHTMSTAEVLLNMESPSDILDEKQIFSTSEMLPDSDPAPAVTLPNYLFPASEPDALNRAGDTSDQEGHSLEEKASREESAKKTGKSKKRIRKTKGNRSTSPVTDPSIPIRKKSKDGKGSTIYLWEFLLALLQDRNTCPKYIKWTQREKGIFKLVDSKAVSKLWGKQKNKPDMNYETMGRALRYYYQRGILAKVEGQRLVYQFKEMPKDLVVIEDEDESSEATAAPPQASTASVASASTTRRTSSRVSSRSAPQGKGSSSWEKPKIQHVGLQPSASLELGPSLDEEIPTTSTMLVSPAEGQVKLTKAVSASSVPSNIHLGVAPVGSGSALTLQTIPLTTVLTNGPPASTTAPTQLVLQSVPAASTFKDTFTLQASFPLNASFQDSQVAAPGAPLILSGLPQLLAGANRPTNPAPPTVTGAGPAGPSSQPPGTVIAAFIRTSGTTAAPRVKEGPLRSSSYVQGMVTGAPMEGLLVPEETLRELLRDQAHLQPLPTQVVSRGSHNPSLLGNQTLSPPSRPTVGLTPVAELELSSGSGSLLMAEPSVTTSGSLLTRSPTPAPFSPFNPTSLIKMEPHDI
# Method in brief: as §1
# ELK4 = molecular target: T9, ELK4 (Homo sapiens, UniProt P28324-2 1-405); conditions: protein: recombinant; tags: N-terminal GST; dsDNA, one strand shown
# T9 sequence: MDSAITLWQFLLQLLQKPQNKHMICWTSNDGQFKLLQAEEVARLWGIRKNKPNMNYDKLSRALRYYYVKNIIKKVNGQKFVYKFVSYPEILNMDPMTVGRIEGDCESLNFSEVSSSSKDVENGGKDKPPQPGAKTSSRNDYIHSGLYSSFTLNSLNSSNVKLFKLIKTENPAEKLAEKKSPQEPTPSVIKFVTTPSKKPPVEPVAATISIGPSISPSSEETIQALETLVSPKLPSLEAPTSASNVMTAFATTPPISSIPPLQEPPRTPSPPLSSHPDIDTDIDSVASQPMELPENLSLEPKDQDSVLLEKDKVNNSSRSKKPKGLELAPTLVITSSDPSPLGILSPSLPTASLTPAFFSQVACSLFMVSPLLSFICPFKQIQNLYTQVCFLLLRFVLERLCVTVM
# Method in brief: as §1
# ETV2 = molecular target: T10, ETV2 (Homo sapiens, UniProt O00321 1-342); conditions: protein: recombinant; tags: N-terminal GST; dsDNA, one strand shown
# T10 sequence: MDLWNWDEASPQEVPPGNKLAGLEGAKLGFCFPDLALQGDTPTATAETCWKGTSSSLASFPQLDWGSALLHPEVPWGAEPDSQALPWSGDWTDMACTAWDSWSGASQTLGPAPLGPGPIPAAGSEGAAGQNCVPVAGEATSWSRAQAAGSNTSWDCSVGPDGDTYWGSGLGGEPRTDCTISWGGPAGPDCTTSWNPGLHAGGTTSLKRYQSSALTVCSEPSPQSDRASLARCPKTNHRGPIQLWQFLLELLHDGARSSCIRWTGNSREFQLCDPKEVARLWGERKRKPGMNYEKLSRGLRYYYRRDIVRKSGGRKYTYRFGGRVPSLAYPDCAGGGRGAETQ
# Method in brief: as §1
# ELF3 = molecular target: T11, ELF3 (Homo sapiens, UniProt P78545 1-371); conditions: protein: recombinant; tags: N-terminal GST; dsDNA, one strand shown
# T11 sequence: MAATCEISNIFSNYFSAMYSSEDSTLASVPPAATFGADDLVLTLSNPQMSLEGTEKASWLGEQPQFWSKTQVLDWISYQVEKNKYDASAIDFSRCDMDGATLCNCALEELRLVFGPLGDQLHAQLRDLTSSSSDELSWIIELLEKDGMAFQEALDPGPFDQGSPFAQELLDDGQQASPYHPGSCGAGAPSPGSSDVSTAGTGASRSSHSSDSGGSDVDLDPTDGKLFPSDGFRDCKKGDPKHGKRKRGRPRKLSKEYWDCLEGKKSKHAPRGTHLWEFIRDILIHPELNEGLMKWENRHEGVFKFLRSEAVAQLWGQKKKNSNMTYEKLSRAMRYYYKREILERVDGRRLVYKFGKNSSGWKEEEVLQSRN
# Method in brief: as §1
# CRX = CRX (Homo sapiens, UniProt O43186 1-299); conditions: protein: recombinant; tags: N-terminal GST; dsDNA, one strand shown
# Sequence of CRX (O43186 whole entry): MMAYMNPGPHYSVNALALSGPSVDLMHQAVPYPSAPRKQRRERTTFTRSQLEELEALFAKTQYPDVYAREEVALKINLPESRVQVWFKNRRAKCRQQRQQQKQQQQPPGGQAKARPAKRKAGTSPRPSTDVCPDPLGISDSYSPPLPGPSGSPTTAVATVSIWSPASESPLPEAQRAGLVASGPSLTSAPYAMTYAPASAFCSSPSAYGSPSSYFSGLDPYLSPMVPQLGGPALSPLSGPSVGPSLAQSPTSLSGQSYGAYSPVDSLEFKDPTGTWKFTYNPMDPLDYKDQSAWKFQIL
# Method in brief: as §1
# ETV1 = ETV1 (Homo sapiens, UniProt P50549 1-477); conditions: protein: recombinant; tags: N-terminal GST; dsDNA, one strand shown
# Sequence of ETV1 (P50549 whole entry): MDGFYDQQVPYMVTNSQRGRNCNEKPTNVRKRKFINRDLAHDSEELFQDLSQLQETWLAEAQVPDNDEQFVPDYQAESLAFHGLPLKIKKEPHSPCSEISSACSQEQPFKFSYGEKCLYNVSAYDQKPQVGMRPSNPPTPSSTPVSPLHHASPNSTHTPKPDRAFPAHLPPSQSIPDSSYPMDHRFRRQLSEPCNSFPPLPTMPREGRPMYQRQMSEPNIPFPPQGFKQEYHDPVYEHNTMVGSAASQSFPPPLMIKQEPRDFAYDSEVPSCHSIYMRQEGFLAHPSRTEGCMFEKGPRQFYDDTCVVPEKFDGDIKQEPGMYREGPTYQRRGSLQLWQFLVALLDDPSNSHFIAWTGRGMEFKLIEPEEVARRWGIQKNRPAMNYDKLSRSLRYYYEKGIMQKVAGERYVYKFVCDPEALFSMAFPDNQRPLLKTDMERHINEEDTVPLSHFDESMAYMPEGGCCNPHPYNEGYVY
# Method in brief: as §1
sequence,measurement,setting,value
TCTTTG,binding signal,FLI1,"1.18 fold enrichment (6-mer frequency, TF over GST control)"
same,binding signal,ELK1,"1.18 fold enrichment (6-mer frequency, TF over GST control)"
same,binding signal,GABPA,"1.2 fold enrichment (6-mer frequency, TF over GST control)"
same,binding signal,ERG,"1.25 fold enrichment (6-mer frequency, TF over GST control)"
same,binding signal,ELF1,"1.25 fold enrichment (6-mer frequency, TF over GST control)"
same,binding signal,EHF,"1.21 fold enrichment (6-mer frequency, TF over GST control)"
same,binding signal,SPI1,"1.21 fold enrichment (6-mer frequency, TF over GST control)"
same,binding signal,SPIB,"1.05 fold enrichment (6-mer frequency, TF over GST control)"
same,binding signal,ELK3,"1.31 fold enrichment (6-mer frequency, TF over GST control)"
same,binding signal,FEV,"1.09 fold enrichment (6-mer frequency, TF over GST control)"
same,binding signal,ETV5,"1.16 fold enrichment (6-mer frequency, TF over GST control)"
same,binding signal,HSF1,"1.24 fold enrichment (6-mer frequency, TF over GST control)"
same,binding signal,SPIC,"1.13 fold enrichment (6-mer frequency, TF over GST control)"
same,binding signal,ELF4,"1.17 fold enrichment (6-mer frequency, TF over GST control)"
same,binding signal,ELK4,"1.2 fold enrichment (6-mer frequency, TF over GST control)"
same,binding signal,ETV2,"1.05 fold enrichment (6-mer frequency, TF over GST control)"
same,binding signal,ELF3,"1.18 fold enrichment (6-mer frequency, TF over GST control)"
same,binding signal,CRX,"1.27 fold enrichment (6-mer frequency, TF over GST control)"
same,binding signal,ETV1,"1.1 fold enrichment (6-mer frequency, TF over GST control)"
